Records with an inconclusive call do not appear. The source made the active and inactive calls. The call rests on the fitted dose curve; in most records, active means well fitted curve in the direction sought with a large enough effect; inconclusive means small, poorly fitted or top-dose-only effect, or another doubt; inactive means no such curve, though single readings can be large; an effect the other way counts as inactive or inconclusive.
Legend:
[1] = qHTS to identify inhibitors of the type 1 interferon - major histocompatibility complex class I in skeletal muscle: primary screen against the NCATS LOPAC collection (AID 1347405);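 further: lytic HiBiT luminescence reporting HLA-B protein level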; further: potency means the concentration at half of the fitted maximal effect
Outline: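 After 24 h at 37 C with compounds (7-point, 1:4.3 dilutions, 46 uM top final) plus 4 ng/ml IFN-beta, luminescence from lytic HiBiT detection was measured. HLA-B*08:01 in C25cl48 myoblasts carried an endogenous C-terminal HiBiT tag; medium lacked dexamethasone.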

[2] = qHTS for inhibitors of adenylyl cyclases using a fission yeast platform: a pilot screen against the NCATS LOPAC library (AID 1347410)
Outline: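 Growth medium went into the plates first, then compounds were pinned (final up to 57 µM), then CHP2027 yeast were added. Plates were incubated overnight (18 h) at 30C in the dark, and GFP was measured by laser scanning cytometry.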

[3] = Validation qHTS assay for inhibitors of Activation Induced Cytidine Deaminase (AID): UDG Counterscreen signal (AID 1347427)
Outline: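 Fluorescence at 560 nm excitation, 665 nm emission reports UDG signal after 250 mM NaOH (2x) addition and 30 min. Enzymes (AID 1 uM, UDG 2 U/mL, at 4/3x) preincubated 10 min with compound, then 4 h with 4x 250 nM DJC20/DJC23 substrate at room temperature.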

[4] = target: Single-stranded DNA cytosine deaminase (Homo sapiens) (UniProt Q9GZX7); experiment: Validation qHTS assay for inhibitors of Activation Induced Cytidine Deaminase (AID): AID signal (AID 1347429)
Chain of Single-stranded DNA cytosine deaminase (Homo sapiens) (Q9GZX7 whole entry, looked up): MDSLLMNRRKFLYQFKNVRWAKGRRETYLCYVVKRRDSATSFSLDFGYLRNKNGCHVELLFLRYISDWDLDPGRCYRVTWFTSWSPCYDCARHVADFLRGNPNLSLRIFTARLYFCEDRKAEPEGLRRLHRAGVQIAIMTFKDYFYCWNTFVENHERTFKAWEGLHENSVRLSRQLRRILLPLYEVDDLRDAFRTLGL
Outline: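 Compounds (final up to 114 uM) preincubated with AID plus UDG; 250 nM DJC20/DJC23 substrate mix (4x stock) added, 4 hr at room temperature, then NaOH, 30 min. Read 1 fluorescence at 540 nm excitation, 590 nm emission.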

[5] = qHTS to identify inhibitors of the type 1 interferon - major histocompatibility complex class I in skeletal muscle: primary screen against the NCATS Mechanism Interrogation Plate v5.0 (MIPE) Libary (AID 1347411); further: nearly all actives have a fitted effect of over 65% in size
Outline: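 Luminescence from CRISPR HiBit-tagged endogenous HLA-B in human myoblasts reported MHC class I level after 24 h of IFN-beta (4 ng/ml) plus compound. Compounds ran as 11-point 1:3 series, top 46 uM final.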

Measured: Potency

N=C(N)c1ccc(N)cc1
not listed: [5]
inactive: all other assays above

O=C(O)/C(=C/c1c(C(=O)O)[nH]c2cc(Cl)cc(Cl)c12)c1ccccc1
not listed: [5]
inactive: all other assays above

CCn1c(=O)[nH]c2cc(Cl)c(Cl)cc21
inactive: [2] | [3] | [4]
active: [1] 3.16 µM

Cc1cc(Cn2cnc3c2C[C@@H](C(=O)O)N(C(=O)C(c2ccccc2)c2ccccc2)C3)ccc1N
not listed: [5]
inactive: all other assays above

CO/N=C(\C(=O)N[C@@H]1C(=O)N2C(C(=O)O)=C(CSc3nc(=O)c(O)nn3C)CSC12)c1csc(N)n1 (stereo not given in full)
not listed: [5]
inactive: all other assays above

Cc1nc(N=Nc2ccc(S(=O)(=O)O)cc2S(=O)(=O)O)c(COP(=O)(O)O)c(C=O)c1O
not listed: [5]
inactive: all other assays above

CCCCOc1cc(CC2CNC(=O)N2)ccc1OC (stereo not given)
not listed: [5]
inactive: all other assays above

CN(C)CCCc1cc(C(=O)Nc2ccc(-c3ccncc3)cc2)ccc1O
inactive: [1] | [2] | [3]

[N-]=[N+]=Nc1ccc(C(=O)CSC[C@H](NC(=O)CC[C@H](N)C(=O)O)C(=O)NCC(=O)O)cc1
inactive: [1] | [2] | [3]

CC(C)NC[C@H](O)COc1ccc(CC(N)=O)cc1
not listed: [5]
inactive: all other assays above

N[C@H](C(=O)O)[C@H](O)C(=O)O
not listed: [5]
inactive: all other assays above

CC[N+](CC)(CC)CC(=O)Nc1c(C)cccc1C
not listed: [5]
inactive: all other assays above

CCCc1c(OCCCOc2ccc(OCC(=O)O)cc2)ccc(C(C)=O)c1O
inactive: all assays above

Cc1cccc(C)c1OCC(N)C(C)C (stereo not given)
not listed: [5]
inactive: all other assays above

N[C@@H](CCC(=O)N[C@H](CSN=O)C(=O)NCC(=O)O)C(=O)O
not listed: [5]
inactive: all other assays above

CCCCCCCCCCCCCCSCC(=O)O
inactive: [1] | [2] | [3]

CC(C)C[C@H](NC(=O)[C@H](O)[C@H](N)Cc1ccccc1)C(=O)O
not listed: [5]
inactive: all other assays above

Nc1ccc2c3c(cccc13)C(=O)NC2=O
not listed: [5]
inactive: all other assays above

From PubChem BioAssay (NCATS)
